This is a sample that favours compounds with a hit; in the whole collection about 9.1% have one here.
D1 allo mod: D1 CRE-luciferase signal change, two-sided – cell-based, HEK293 D1, dopamine EC30, D1 allosteric modulator project, primary screen; hit rate 5.9% among 58,000; B-score at 10 µM; AID 641, 2007; dopamine EC30 potentiation; actives deviate in either direction; D(1A) dopamine receptor (Homo sapiens), P21728;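 active means luminescence count or its row- and column-corrected plate score outside the 99.7% band of the plate's sample wells, on either side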
M1 antag: antagonists of rat M1 muscarinic receptor; Muscarinic acetylcholine receptor M1 (Rattus norvegicus), P08482; CHO-M1 cells, Fluo-4 calcium, ACh EC80 antagonist mode; hits give low values; B-score at 10 µM; hit rate 3.4% among 64,000; AID 628, 2007;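 active means calcium fluorescence response, raw or row-and-column corrected B-score, differing from the plate sample mean either way at a set confidence level, mostly lower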
Target sequence (P08482 whole entry, looked up): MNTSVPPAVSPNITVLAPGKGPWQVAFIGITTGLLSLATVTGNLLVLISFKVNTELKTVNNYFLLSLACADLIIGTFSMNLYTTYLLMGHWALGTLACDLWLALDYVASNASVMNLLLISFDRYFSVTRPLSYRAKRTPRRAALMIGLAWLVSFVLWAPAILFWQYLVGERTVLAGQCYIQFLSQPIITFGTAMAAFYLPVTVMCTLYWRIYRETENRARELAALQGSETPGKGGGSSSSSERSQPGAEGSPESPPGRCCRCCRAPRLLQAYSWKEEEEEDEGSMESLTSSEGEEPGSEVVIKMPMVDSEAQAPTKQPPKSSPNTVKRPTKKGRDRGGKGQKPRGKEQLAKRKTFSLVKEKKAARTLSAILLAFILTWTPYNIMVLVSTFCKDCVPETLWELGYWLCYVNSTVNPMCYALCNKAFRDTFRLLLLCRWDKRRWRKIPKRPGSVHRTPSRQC
mHtt clearance: clearance of mutant huntingtin inclusions, primary screen, imaging, HeLa Exon1htt(103Q)mCFP, confocal imaging. inhibition, % at 1.5 µM. aggregate imaging; zero = plate's median compound well. hit rate 0.42% among 47,000;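 active means inhibition of aggregate fluorescence above about 70%, also judged a hit by eye on the cell image, limit read from the data, passing the limit was not always enough; inconclusive means no rule stated for this call; inactive means not judged a hit on image review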;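 further: cells exposed to compound for three days before fixation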
M1 agonist: M1 muscarinic receptor agonists, primary screen, CHO-M1 cells, Fluo-4 calcium, agonist mode; Fluo-4 calcium fluorescence; hits give high values; hit rate 3% among 64,000; AID 626, 2007; B-score at 10 µM;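 active means fluorescence rise, raw or as B-score row- and column-corrected plate score, outside the 99.7% band of its plate's samples, either direction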
M1 agonist conf: rat M1 muscarinic receptor agonists, confirmation, CHO-M1 cells, Fluo-4 calcium, duplicate retest; shares compounds with M1 agonist; Fluo-4 calcium fluorescence, agonist mode; actives lie on both sides; fluorescence change (max-min) at 10 µM; hit rate 19% among 1,700;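 active means fluorescence change differs from the solvent-only DMSO control mean at a set confidence level in both duplicate runs; inconclusive means differs from solvent-only control mean in just one of two runs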;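 further: an EC20 dose of acetylcholine follows compound addition during the same imaging run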
M4 ag counter: agonist activity at rat M4 receptor, confirmation, counter-screen for M1 allosteric modulator project, cell-based, agonist mode; shares compounds with M1 agonist; CHO M4/Gqi5 cells, Fluo-4 calcium fluorescence; actives lie on both sides; fluorescence change (max-min) at 10 µM; hit rate 9% among 1,700;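 active means fluorescence change differing from the plate's solvent-only control wells at 99.7% confidence in both duplicates, whether higher or lower; inconclusive means differs from solvent controls in only one of two duplicates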
Of the large screens only hits and unclear results are named; the others gave an inactive call (follow-up assays come after a bar, where shown).

Cn1c(C(=O)NC2CCCCCC2)cc2c(=O)n(C)c3ccccc3c21	M1 agonist 3.76 | M1 agonist conf inconclusive | M4 ag counter inconclusive
O=C(NCc1cccs1)C1CC(=O)N(c2ccccc2)C1 (configuration not stated)	none
Cc1onc(-c2c(Cl)cccc2Cl)c1C(=O)NCCc1ccc(S(N)(=O)=O)cc1	none (no result: D1 allo mod, M1 antag, M1 agonist)
COC(=O)c1ccc(C2CC(=O)NC3=C2C(=O)CCC3)cc1 (configuration not stated)	none
COc1ccccc1N1CCN(C(c2cccs2)c2nnnn2C2CCCC2)CC1 (configuration not stated)	none
Cc1cc(-c2ccco2)c(C#N)c2nc3ccccc3n12	M1 agonist 10.7 (no result: mHtt clearance) | M1 agonist conf inconclusive | M4 ag counter inactive
CCNc1nc(Oc2ccccc2)nc(OC(C)C(=O)OCC)n1 (configuration not stated)	none (no result: D1 allo mod, mHtt clearance)
CCN1CCN(c2nc(C)nc3c2sc(=S)n3C)CC1	M1 agonist -2.6 | M1 agonist conf inactive | M4 ag counter inactive
CC1CN(S(=O)(=O)c2ccc(NC(=O)c3ccco3)cc2)CC(C)O1 (configuration not stated)	M1 agonist 12 (no result: D1 allo mod, mHtt clearance) | M1 agonist conf inactive | M4 ag counter inactive
O=C(NCCc1ccccc1)C1CCN(S(=O)(=O)N2CCCC2)CC1	none (no result: mHtt clearance)
CN(Cc1cccs1)c1ncnc2sccc12	M1 agonist 2.6 | M1 agonist conf inactive | M4 ag counter -87
COc1ccc(C2C3=C(CCCC3=O)Nc3nc4ccccc4n32)cc1OC (configuration not stated)	none
Nc1cc(N)nc(SCCOc2ccccc2F)n1	none (no result: M1 antag, mHtt clearance, M1 agonist)
CC(C)CC(NS(=O)(=O)c1ccc2c(c1)oc(=O)n2C)C(=O)NCc1cccnc1 (configuration not stated)	none
Cc1cc(C)cc(N2CC34C=CC(O3)C(C(=O)OCC(=O)NCc3ccco3)C4C2=O)c1 (configuration not stated)	none
O=C(OCCCCN1C(=O)c2ccccc2C1=O)c1ccc(S(=O)(=O)N2CCCC2)cc1	none (no result: mHtt clearance)
CCC(=O)N1CCCc2cc(S(=O)(=O)N3CCCc4ccccc43)ccc21	none
COc1ccc(C2=NOC(C(=O)N3CCN(c4ccccc4OC)CC3)C2)cc1 (configuration not stated)	D1 allo mod -3.51, M1 agonist 2.58 (no result: mHtt clearance) | M1 agonist conf inactive | M4 ag counter inconclusive
CCCCn1c(NC(=O)c2ccccc2)c(C#N)c2nc3ccccc3nc21	none (no result: M1 antag, mHtt clearance, M1 agonist)
CC(=O)Oc1ccc(NC(=O)CSc2ccccc2)cc1	none (no result: mHtt clearance)
Clc1ccccc1OCCn1ccnc1	none
CCOC(=O)CNC(=O)CSc1ncnc2c1cnn2-c1ccc(C)cc1	M1 agonist -2.17 | M1 agonist conf inactive | M4 ag counter inactive
Cc1csc(NC(=O)CSc2nnc(-c3ccoc3C)n2Cc2ccco2)n1	none (no result: M1 antag, M1 agonist)
COc1ccc(CCNC(=O)c2ccccc2NC(=O)c2ccco2)cc1OC	M1 agonist 4 | M1 agonist conf inconclusive | M4 ag counter -77
O=C(c1cc2c(s1)-c1ccccc1S(=O)(=O)C2)N1CCN(Cc2ccccc2)CC1	none (no result: D1 allo mod, M1 antag, M1 agonist)
CCn1c(CSc2nccn2C)nc2cc(C(=O)O)ccc21	M1 agonist 7.2 (no result: mHtt clearance) | M1 agonist conf inactive | M4 ag counter inactive
CC1CCC(NC(=O)c2cc3c(=O)n(C)c4ccccc4c3n2C)CC1 (configuration not stated)	M1 agonist 3.7 (no result: mHtt clearance) | M1 agonist conf inactive | M4 ag counter inactive
COc1ccccc1N1CCN(C(=O)CSc2nc3ccccc3c(=O)n2CC2CCCO2)CC1 (configuration not stated)	M1 agonist 9.7 | M1 agonist conf inactive | M4 ag counter inactive
Cc1c(Cl)cccc1N(CC(=O)NC1CCCCC1)S(C)(=O)=O	none (no result: M1 antag, mHtt clearance, M1 agonist)
O=C(Nc1ccccc1)N1CCN(c2nc3ccccc3s2)CC1	M1 agonist 4.66 | M1 agonist conf inactive | M4 ag counter inactive
O=C(CC1(O)C(=O)Nc2cc(Cl)cc(Cl)c21)c1ccccc1O (configuration not stated)	none (no result: M1 antag, mHtt clearance, M1 agonist)
Cc1ccc2nc(SCC(=O)Nc3c(C)n(C)n(-c4ccccc4)c3=O)[nH]c2c1	M1 agonist 2.9 | M1 agonist conf inactive | M4 ag counter inactive
CCc1ccc(CNCc2cccnc2)cc1	M1 agonist 17.7 | M1 agonist conf inactive | M4 ag counter inconclusive
CN1C=CC(=C2C(=O)c3ccccc3C2=O)C=C1	M1 antag 2.59, M1 agonist 33.1 | M1 agonist conf inactive | M4 ag counter inconclusive
CN1CC=C2C(C#N)=C(N)C(C#N)(C#N)[C@H](c3cccc(Cl)c3)C2C1 (some centres not stated)	M1 agonist 54 | M1 agonist conf 173 | M4 ag counter inactive
c1ccc(-n2nnnc2SCc2cccc3nsnc23)cc1	none
CCNc1ccc2c(Cl)cc(=O)oc2c1	none (no result: mHtt clearance)
CCOCCCNCC(=O)N1CCN(S(=O)(=O)c2ccc(C)cc2)CC1	none (no result: mHtt clearance)
CC(=O)Nc1cccc(NC(=O)C2CCCN2C(=O)Nc2ccccc2C)c1 (configuration not stated)	none (no result: mHtt clearance)
CN1CC=C2C(C#N)=C(N)C(C#N)(C#N)C(CCc3ccccc3)C2C1 (configuration not stated)	M1 agonist 18 (no result: mHtt clearance) | M1 agonist conf 91 | M4 ag counter inactive
CC(=O)Nc1ccc(N2C(C(C)=O)=NN(c3ccc(Cl)cc3)C2c2sccc2C)cc1 (configuration not stated)	none (no result: D1 allo mod, M1 antag, M1 agonist)
CN1CCN(C(=O)CSc2nc(-c3cccs3)cc(-c3cccs3)c2C#N)CC1	M1 agonist 5.7 (no result: mHtt clearance) | M1 agonist conf inactive | M4 ag counter inactive
Cc1ccc(S(=O)(=O)N2CN(Cc3ccco3)c3nc4ccccc4nc32)cc1	none (no result: D1 allo mod, M1 antag, M1 agonist)
Cc1cc(N2C(=O)C3C4C=CC(C4)C3C2=O)ccc1Br (configuration not stated)	none
N#CC(C#N)=c1ccc2c(c1)NC1(CCCCC1)N=2	none
COc1ccc(NC(=O)CSc2nc3c(cc2C#N)CN(C)CC3)cc1	none (no result: mHtt clearance)
Cc1ccc(NC(=O)COC(=O)CCc2c[nH]c(=O)[nH]2)cc1	M1 agonist 7.3 | M1 agonist conf inactive | M4 ag counter inactive
CCCCOC(=O)Cn1c(=O)c2c(nc(Br)n2Cc2ccccc2)n(C)c1=O	M1 agonist 7.51 (no result: mHtt clearance) | M1 agonist conf inactive | M4 ag counter inactive
Cc1c(C(=O)O)oc2ccc(S(=O)(=O)N3CC(C)CC(C)C3)cc12 (configuration not stated)	M1 antag -11.1, M1 agonist 10.7 (no result: mHtt clearance) | M1 agonist conf inactive | M4 ag counter inconclusive
NC(=O)C1CCN(c2ncnc3c2c(-c2ccccc2)cn3-c2ccccc2)CC1	D1 allo mod -3.8, M1 agonist 3.7 (no result: mHtt clearance) | M1 agonist conf inconclusive | M4 ag counter inactive
CCOc1ccc(C2C(C#N)=C(N)Oc3n[nH]c(C)c32)cc1OC(=O)C1CC1 (configuration not stated)	M1 agonist 4.6 (no result: mHtt clearance) | M1 agonist conf inactive | M4 ag counter inactive
c1cc(CSc2nnc(-c3ccc4c(c3)OCO4)o2)ccn1	none
CC(=O)c1sc(N2C(=O)c3oc4ccccc4c(=O)c3C2c2ccc(C)o2)nc1C (configuration not stated)	none (no result: mHtt clearance)
CCn1c(=O)n(CC)c2cc(S(=O)(=O)N3CCc4ccccc43)ccc21	M1 agonist 2.58 (no result: mHtt clearance) | M1 agonist conf inactive | M4 ag counter inactive

Screening results as filed in PubChem.
